# From PubChem BioAssay (NCI)
# About 83,000 compounds went through this panel and 20% of them were active in at least one assay; those are over-represented in the sample as a whole.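 Treatment: one concentration, 48 hours, 96-well format. Scoring: percent growth, with anything below 10 considered active.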 Unmarked numbers belong to inactive results. Activity calls are given as the source filed them.
# Tested on: ACHN renal
# Test: NCI-60 one-dose screen, 48 h (100 = growth as untreated, 0 = no growth, -100 = all killed)
# Details: 10 µM unless noted
# Procedure: Growth inhibition of the ACHN human tumor cell line is measured as a screen for anti-cancer activity. Cells are grown in 96 well plates and exposed to the test compound for 48 hours. Compounds are tested at a single concentration, which is 10^-5 M for most compounds. The reported endpoint is percent growth (GI% or GIPRCNT), where numbers from 0 - 100% represent growth inhibition, and numbers from -100% - 0 represent cell death. For example, a value of 40 represents 60% growth inhibition. A value of 0 means no net growth occurred over the course of the experiment. A value of -40 indicates 40% of cells at the beginning of the experiment died by the end of the experiment. A value of -100 means all cells are dead at the end of the experiment.
# NCI-60 Human Tumor Cell Lines Screen was performed using the standard one-dose NCI protocol, which is described in more detail at https://dtp.cancer.gov/discovery_development/nci-60/default.htm.
# Compounds with GIPRCNT values below 10 were considered active. Activity score was based on GIPRCNT using the following formula: […]
# Score is 0 for GIPRCNT values of 100 or above, 50 for GIPRCNT values of 0, and 100 for GIPRCNT values of -100.
row,Structure (SMILES),growth
1,CC(=O)c1ccccc1NC(=O)C(C)(c1ccccc1)c1ccccc1,83.7%
2,Cc1sc2nc(N3CCCCC3)[nH]c(=O)c2c1C,103%
3,COc1ccc(C2CC(c3ccc4c(c3)OCO4)=NN2C=O)cc1 (stereo not given),103%
4,Nc1nc2c(nnn2Cc2ccc(Cl)c(Cl)c2)c(=O)[nH]1,92.4%
5,OC(c1cc(-c2cccc(Cl)c2)nc2ccccc12)C1CCCCN1 (stereo not given),-0.726% (active)
6,COC(=O)[C@H](Cc1cnc[nH]1)NC(=O)[C@@H](NC(=O)Nc1cc(C(F)(F)F)cc(C(F)(F)F)c1)C(C)C,-58.3% [100 µM] (active)
7,CC(C)N(Cc1ccccc1)c1c(Cl)ssc1=O,102%
8,COc1cc2c(cc1OC)C(=O)/C(=C/c1cccc(OCC(=O)c3ccccc3)c1)C2,96.9%
9,Nc1c(C(=O)Nc2cccc(Cl)c2)sc2nc3c(cc12)C(O)CCC3 (stereo not given),43.3%
10,CCc1ccc(-c2nc(SCC(=O)NC3CCCCC3)n[nH]2)cc1,64.2%
11,C/C(=C\CCc1ccoc1)CC/C=C(\C)CCCN1CCSCC1,83.8%
12,O=C1Nc2ccc(Cl)cc2/C1=C/c1cccs1,88.2%
13,COc1cc(C2CC(C3C(=O)N(C)C(=O)N(C)C3=O)=NN2C=O)cc(OC)c1OC (stereo not given),105%
14,Cc1n(Cc2ccc3ccccc3c2)c2ccccc2[n+]1Cc1ccc2ccccc2c1,25.3%
15,O=C(/C=C(\Nc1ccccc1)c1ccccc1)c1cn(-c2ccc([N+](=O)[O-])cc2)nn1,94.6%
16,CCSc1ncc(Br)c(Sc2nc(N)nc3nc[nH]c23)n1,77.6%
17,NC(=O)c1cc(Br)cc(Br)c1NS(=O)(=O)c1ccccc1,100%
18,COc1ccc2nc(-c3ccc(Cl)cc3)cc(-c3nnc(SCC(=O)Nc4ccc(C(C)=O)cc4)n3-c3ccccc3)c2c1,108%
19,FCc1ncc(-c2ccc(C(F)(F)F)cc2)c(NC2CCCCCC2)n1,8.81% [100 µM] (active)
20,O=C1C=CC(=O)N1c1ccccn1,97.4%

row,Structure (SMILES),growth
1,O=C1C(=O)c2c(nc3ccc(Cl)cn23)-c2ccccc21,-100% (active)
2,COc1ccc(-c2cnc(SCC(=O)Nc3ccc(-c4nc5ccccc5s4)cc3)n2-c2ccc(OC)cc2)cc1,111%
3,NS(=O)(=O)c1ccc(-n2ncc3c(NC4CCCCC4)ncnc32)cc1,92.3%
4,COc1cccc(N2CCN(c3cccc(C)n3)CC2)c1,108%
5,O=C(O)CCC(=O)OC[C@@H](NC(=O)C(Cl)Cl)[C@H](O)c1ccc([N+](=O)[O-])cc1,88.1%
6,CC(C)OP(=O)(OC(C)C)c1ncc(-c2ccc(C(F)(F)F)cc2)c(NC2CCCCCC2)n1,-1.03% [33.3 µM] (active)
7,CCOc1cc(/C=C/C(=O)CC(=O)/C=C/c2ccc(OC(=O)CNc3nc4ccc(OC)cc4s3)c(OCC)c2)ccc1OC(=O)CNc1nc2ccc(OC)cc2s1,69.4%
8,Cc1ccc2nc(-c3ccc(N(C)C)c(Br)c3)cn2c1,95.6%
9,NC(=O)NC1(C(=O)O)CCCC1,105%
10,COc1cccc(-c2nc3cc(NC(=O)c4ccc(Cl)c(C#N)c4)ccc3o2)c1,36.2%
11,CC(=O)N1N=C(c2ccc(Nc3ccnc4cc(Cl)ccc34)cc2)CC1c1ccc(Cl)cc1 (stereo not given),34.1%
12,O=C1/C(=C\c2coc3ccccc3c2=O)c2ccccc2N1c1c(Cl)cccc1Cl,54.6%
13,C=C1CC[C@@H]2[C@](C)(COC(C)=O)[C@H](OC(C)=O)CC[C@@]2(C)[C@@H]1CC(NCc1ccccc1)C1=CCOC1=O (stereo not given in full),46.4%
14,Cc1cc(-c2ccccc2)cc(C)n1,106%
15,CCCCNCCCN(CCCC)CCCNCCCC,104%
16,Cn1c(N2N=C(c3ccc(Cl)cc3)CC2c2ccccc2)nc(-c2ccccc2)c(C#N)c1=O (stereo not given),77.2%
17,CCCn1c(N)c(C(=O)CNc2ccc(I)cc2)c(=O)[nH]c1=O,50.7%
18,COc1cnc2c(c1)C(=O)c1c-2n(CCCNC(C)C)c(=O)c2cc(F)ccc12,-69.4% (active)
19,Cc1cc(C)nc(NS(=O)(=O)c2ccc(Nc3nc4nc(SCc5ccccc5)nc(-c5ccc(O)cc5)c4c(=O)[nH]3)cc2)n1,104%
20,Nc1ccccc1-c1ccn[nH]1,70.5%
